The whole screen tested about 48,000 compounds, of which about 13,000 (27%) showed an effect of 50% or more. The list shows a part of the results.
test system: Wolbachia pipientis; assay: Anti-Wolbachia Cell-Based Screen; type: functional; parameters: scale not given: in the data most compounds retested in dose-response had high values; settings: 5 µM

| Compound | Percent Effect [%] |
| --- | --- |
| Cc1nccn1CCC1CCCCN1C(=O)c1ccc2[nH]nnc2c1 (stereo not drawn) | -0.5329 |
| NC(=O)NCC1CCCCN1C(=O)c1cccc(Cl)c1 (stereo not drawn) | 109.7 |
| CN(C)Cc1cnc(C2CN(C(=O)c3ccccc3Cl)CCO2)[nH]1 (stereo not drawn) | 174.9 |
| CNC(=O)[C@@H](c1ccccc1F)N1CCC[C@H]1C(=O)NC1CC1.Cl | 0.6767 |
| O=C1CC(NS(=O)(=O)NCc2ccccc2)CN1c1ccccc1Cl (stereo not drawn) | 6.599 |
| O=C1OCCN1CCc1nc(-c2cc3c4c(c2)CC(=O)N4CCC3)cs1 | -4.599 |
| O=C(CCc1ccccc1)C1CCCN(C(=O)c2ncc(F)cc2F)C1 (stereo not drawn) | -13.78 |
| CCC(C)C(=O)NCCCn1nc(C)cc1C (stereo not drawn) | 119.6 |
| c1cnnc(NCC2CN(Cc3cccc4c3OCCO4)CCO2)c1 (stereo not drawn) | 4.711 |
| Cc1n[nH]c(C)c1Sc1ccccc1NC(=O)CN1CCCC1 | 2.491 |
| c1ccc(CNCC2Cn3nncc3CO2)nc1 (stereo not drawn) | -9.384 |
| Cn1ncc2c1CCCC2NCc1ccc(Cl)s1 (stereo not drawn) | -1.294 |
| CN(C)c1ccc(CN2CCN(c3ccc(C#N)cc3)C(=O)C2)cn1 | 27.75 |
| NC(=O)C1CCN(C(=O)CSC2CCCc3ccccc32)CC1 (stereo not drawn) | -6.301 |
| Cc1cc(C(=O)N(C)Cc2ccn[nH]2)c(NC(=O)C(C)(C)C)s1 | -4.418 |
| CCS(=O)(=O)N1CCC2(CC1)COC(COc1cccnc1)C2.O=C(O)C(F)(F)F (stereo not drawn) | 0.5823 |
| O=C(c1ccc2c(c1)[nH]c(=O)n2C1CCCC1)N1CC(O)C1 | -1.674 |
| O=C(c1cccc(Cl)c1Cl)N1CCN(CC(O)Cn2cccn2)CC1 (stereo not drawn) | -7.394 |
| CN(Cc1cscn1)C1CCN(C(=O)OC(C)(C)C)CC1 | -0.6066 |
| CN(C)CCN1CCOCC2(CCCN(C(=O)c3ccoc3)C2)C1.O=C(O)C(F)(F)F.O=C(O)C(F)(F)F (stereo not drawn) | -7.918 |
| Cc1ccc(NC2CCCN(CCCc3ccccc3)C2)nn1 (stereo not drawn) | 90.19 |
| Cc1cnccc1CN1CCN(C)C2(CCC(=O)N(CC3CC3)CC2)C1 (stereo not drawn) | -0.1133 |
| CC(NCCCn1cccn1)c1ccc(N2CCCS2(=O)=O)cc1 (stereo not drawn) | -2.983 |
| CC1(COc2ccccc2)NCCc2[nH]cnc21 (stereo not drawn) | 7.349 |

| Compound | Percent Effect [%] |
| --- | --- |
| Cc1cc(Nc2ccc(F)cn2)cc(C2CCN(Cc3ncc[nH]3)C2)n1 (stereo not drawn) | 87.11 |
| CN(C)C(=O)N1CCc2ccc(=O)[nH]c2CC1 | -8.1 |
| CCCS(=O)(=O)C(C)C(=O)Nc1ccc2oc(C3CC3)nc2c1 (stereo not drawn) | 3.211 |
| CNc1ncc(CN2CCCC2c2[nH]ncc2C(=O)N(C)C)cn1 (stereo not drawn) | 118.3 |
| O=C(CCCOc1ccc(F)cc1)N1CCCC(n2cccn2)C1 (stereo not drawn) | -3.272 |
| CCN1CC2(CCC1=O)CCN(Cc1cc(F)ccc1Cl)CC2 | -6.305 |
| CN(C)c1ncnc2c1CCN(C(=O)c1cccnc1)CC2.O=C(O)C(F)(F)F | 9.198 |
| COc1cccc(CC(=O)NCCc2nnc3n2CCCCC3)c1 | -1.985 |
| O=C(c1cc[nH]n1)N(Cc1cccc(O)c1)CC1CC1 | -5.824 |
| CCCc1nccn1-c1cccc(CN2CCCC2)c1 | -15.07 |
| CN(C)C(C(=O)NCCSc1ncn[nH]1)c1cccc(F)c1 (stereo not drawn) | -5.881 |
| O=S(=O)(Nc1ccc(N2CCOCC2)cn1)c1ccc(F)cc1 | -10.45 |
| O=C(CCc1cscn1)NS(=O)(=O)c1ccc2c(c1)CCC2 | 0.3885 |
| CCSc1ccccc1C(=O)NCCn1nc(-n2cncn2)ccc1=O | 112 |
| O=C(NC[C@H]1OC[C@@H]2CCN(c3ncccn3)C[C@@H]21)c1ccnnc1 | 8.157 |
| CCc1nccn1C1CCCN(C(=O)c2ccc3c(c2)nnn3C)C1 (stereo not drawn) | 93.39 |
| CC(C)Nc1ncc(-c2ccncc2)c([C@@H]2CCCO2)n1 | 174 |
| CN1CCN(C(=O)[C@@H]2C[C@@H]3CCN(c4cccc(F)c4)C[C@H]3O2)CC1 | 96.73 |
| CC(C(=O)N(C)C1CCCCC1)S(=O)(=O)Cc1csc(-c2cccs2)n1 (stereo not drawn) | -23.89 |
| Cc1ccc2c(c1C)OCC2NCc1ccc(C#N)cc1 (stereo not drawn) | 6.111 |
| Cc1cc(NC(=O)N2CCN(C)CC2C)n(C(C)(C)C)n1 (stereo not drawn) | -1.035 |
| Cc1ccc(N2C[C@H](C(=O)N3CCOCC3)[C@@H]3CCO[C@@H]3C2)nn1 | -2.103 |
| CCN1CCN(C[C@@H]2CN(c3ncccc3F)C[C@@H]2CO)CC1 | 10.53 |
| Cc1cncnc1C1CCN(C(=O)CN(C)C)CC1 | 107.4 |

| Compound | Percent Effect [%] |
| --- | --- |
| COC(=O)C1CN(Cc2cc(F)ccc2Br)CCO1 (stereo not drawn) | -7.364 |
| Cc1ccc(CNC2CCCc3c2cnn3C)s1.Cl (stereo not drawn) | 1.48 |
| CCC(=O)Nc1ccc(F)c(S(=O)(=O)NC(C)(C)C)c1 | -7.233 |
| CCN(CCC#N)Cn1ncc2cn(-c3ccccc3)nc2c1=O | 15.78 |
| CN(CCC(O)c1ccccc1)c1cc(C2CC2)ncn1 (stereo not drawn) | 7.591 |
| CCN1CCN(S(=O)(=O)N2CCCCCC2)[C@H]2CS(=O)(=O)C[C@H]21 | 2.124 |
| CCC(C)CS(=O)(=O)NC(=O)C1CC1 (stereo not drawn) | -14.71 |
| Cc1cc(-c2nn3c(C(C)C)nnc3s2)on1 | 113.9 |
| COCc1nc2n(n1)CCCC2Nc1nc(C(C)C)ns1 (stereo not drawn) | -13.74 |
| CC(C)N1CC(C(=O)NC(C)(C)CNC(=O)OC(C)(C)C)CC1=O (stereo not drawn) | 16.31 |
| Cn1ccnc1CN(CCO)C(=O)C1CCN(C(=O)C2CC2)CC1 | -5.097 |
| Cc1nc(CN2CCC3(CCCN(Cc4ccncc4)C3)C2=O)cs1.O=C(O)C(F)(F)F.O=C(O)C(F)(F)F.O=C(O)C(F)(F)F (stereo not drawn) | 97.27 |
| O=C(Nc1ccc(-n2cncn2)nc1)N(CC1CCOC1)C1CC1 (stereo not drawn) | 3.822 |
| CC(NC(=O)c1cccs1)C(=O)NS(=O)(=O)c1ccc(C#N)cc1 (stereo not drawn) | 8.47 |
| Cc1cnc(C(=O)N(CCN(C)C)Cc2ccc(Cl)cc2)cn1 | 18.7 |
| CN(C)C(CNC(=O)OCC(F)(F)F)c1ccsc1 (stereo not drawn) | 23.12 |
| COCCNC(=O)[C@H]1CC[C@@H]2[C@@H](CCN2S(C)(=O)=O)O1 | -5.573 |
| CCCN(C(=O)COCC)c1cccc(C)c1 | -29.78 |
| Cc1cccc(NC(=O)c2cccc(OCc3nnnn3C)c2)n1 | 73.29 |
| CCc1cnc(C)nc1NCCN1CCCC(C(N)=O)C1 (stereo not drawn) | 3.304 |
| Cn1cc(CN2C[C@@H]3COC[C@]3(C(=O)NCc3cccs3)C2)cn1 | 98.41 |
| c1cncc(CNC2CCc3ncnn3C2)c1 (stereo not drawn) | 100.1 |
| CCOc1ccc(C#N)cc1NCC(=O)NC(=O)NC | 104.9 |
| O=C(CCc1nccs1)N1CCN(c2ccc(Cl)cn2)CC1 | 142.1 |

| Compound | Percent Effect [%] |
| --- | --- |
| CC(c1ccc(C(=O)NCCc2nc(N)cc(O)n2)o1)N1CCCCC1 (stereo not drawn) | 6.141 |
| CC(C(=O)Nc1ccc2ccccc2c1)N1CCC(n2ccnc2)CC1 (stereo not drawn) | 14.62 |
| O=C1CO[C@@H]2CN(S(=O)(=O)c3ccccc3F)C[C@H]2N1 | 96.68 |
| CC(C)c1ocnc1C(=O)Nc1cccc(Cn2ccccc2=O)c1 | 74.78 |
| COc1ncc(NCc2csc(-c3ccco3)n2)cc1C(N)=O | -5.121 |
| CCc1c(C)[nH]c(C(C)(C)N)nc1=O.Cl | 24.57 |
| CN(Cc1ccc(F)cc1)[C@@H]1CN(S(C)(=O)=O)C[C@H]1O | 89.96 |
| O=C(O)C(F)(F)F.O=C([C@@H]1COC[C@H]2CN(C3CCCC3)C[C@H]21)N1CCCCO1 | 2.547 |
| CN(C)Cc1nn(C)c2c1CCN(C(=O)CC1CC1)C2.O=C(O)C(F)(F)F | 5.365 |
| CS(=O)(=O)NCc1noc2c1CN(C(=O)c1ccsc1)CC2 | 8.076 |
| Cc1ccccc1-c1cncc(C2CCN(CCO)CC2)n1 | 122.1 |
| CC(C)c1nccc(CN(C)Cc2cccc(-n3cccn3)c2)n1 | 104.6 |
| COC(=O)c1cccc(S(=O)(=O)Nc2ncc(C)s2)c1 | -16.51 |
| c1cnn(CC2CCN(c3nc(C4CC4)nc4c3CCNCC4)CC2)c1 | 9.099 |
| Cc1cnc(C(=O)N2C[C@H]3CCCC(OCc4cccnc4)[C@H]3C2)cn1 (stereo partly drawn) | -8.577 |
| Cc1cncc(C2CCCN(C(=O)c3ccc(C)[nH]c3=O)C2)n1 (stereo not drawn) | 1.082 |
| COc1ccc(NC(=O)CCn2nc(-c3cccs3)oc2=O)cc1OC | 106 |
| CC(C)C(=O)NCCCn1ncc2c(Cl)cccc21 | -4.05 |
| O=C(CCS(=O)(=O)C1CCCC1)N1CCC(O)(C(F)(F)F)C1 (stereo not drawn) | -5.456 |
| c1cc(CNCCC2CCCO2)ccn1 (stereo not drawn) | -4.656 |
| Cc1ccc(C(=O)N2C[C@@H]3CN(S(C)(=O)=O)CCO[C@@H]3C2)s1 | -10.28 |
